Source: PubChem BioAssay (National Center for Advancing Translational Sciences (NCATS))
SARS PLpro yeast: qHTS of Yeast-based Assay for SARS-CoV PLP; Potency, µM (highest dose often 32.9 µM), for inactives: top-dose activity, positive = growth rescue, actives largely listed as activators; 330,000 compounds, 0.19% hits; S. cerevisiae expressing SARS-CoV PLpro, growth rescue; AID 485353, 2010; calls by dose curve; note: 0% is about no effect; nearly all actives have a fitted effect of over 55% in size
Sm TGR inh: qHTS Assay for the Inhibitors of Schistosoma Mansoni Peroxiredoxins | 360,000 compounds, 3% hits | Schistosoma mansoni thioredoxin glutathione reductase (TGR), Q962Y6 | Potency, µM (doses to about 114 µM), for the others: at the highest dose activity change, negative = inhibition, hits mostly inhibitors | purified TGR, DTNB reduction, TNB absorbance 405 nm; note: % is set by controls: 0 for no effect and ±100 for the full control effect; nearly all actives have a fitted effect of over 60% in size
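First, TGR (20 nM dispensed) and NADPH were mixed with compound. Second, a 15 min room-temperature incubation followed. Third, further NADPH and then DTNB were added to start the reaction. Finally, TNB absorbance was monitored kinetically.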
Pf growth 96h: Primary qHTS for delayed death inhibitors of the malarial parasite plastid, 96 hour incubation; AID 504834, 2011; P. falciparum luciferase reporter growth, 96 h; 320,000 compounds, 6.9% hits; Potency, µM (series often up to 28.7 µM), for the others: top-dose activity change, negative = inhibition, most hits filed as inhibitors; note: % is set by controls: 0 for no effect and ±100 for the full control effect
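Two-generation exposure (96 h) targets delayed-death phenotype. Reporter parasites carrying integrated firefly luciferase, in red cells at 2% hematocrit and 0.05% parasitemia final, kept at 37 C, 5% CO2; luminescence loss indicates inhibition.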
Pf growth 48h: Primary qHTS for delayed death inhibitors of the malarial parasite plastid, 48 hour incubation | P. falciparum luciferase growth in erythrocytes, 48 h | Potency, µM (highest dose often 28.7 µM), inactives show top-dose activity change, negative = inhibition, actives largely listed as inhibitors | 310,000 compounds, 5.9% hits | AID 504832, 2011; note: % is set by controls: 0 for no effect and ±100 for the full control effect
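Luminescence readout; reporter = integrated firefly luciferase in P. falciparum. RBC culture at 2% hematocrit, 0.1% parasitemia final, 37 C/5% CO2; decreased signal taken as growth inhibition.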
AmpC detergent: qHTS Inhibitors of AmpC Beta-Lactamase (assay with detergent). AmpC hydrolysis of nitrocefin, absorbance 480 nm, 0.01% Triton. Potency, µM (highest dose often 114 µM), inactives show top-dose activity change, negative = inhibition, hits mostly inhibitors. 370,000 compounds, 0.041% hits. AID 485294, 2010;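 note: 0% = no-compound wells and -100% = no-enzyme wells; nearly all actives have a fitted effect of over 25% in size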
Target sequence (P00811 whole entry, looked up): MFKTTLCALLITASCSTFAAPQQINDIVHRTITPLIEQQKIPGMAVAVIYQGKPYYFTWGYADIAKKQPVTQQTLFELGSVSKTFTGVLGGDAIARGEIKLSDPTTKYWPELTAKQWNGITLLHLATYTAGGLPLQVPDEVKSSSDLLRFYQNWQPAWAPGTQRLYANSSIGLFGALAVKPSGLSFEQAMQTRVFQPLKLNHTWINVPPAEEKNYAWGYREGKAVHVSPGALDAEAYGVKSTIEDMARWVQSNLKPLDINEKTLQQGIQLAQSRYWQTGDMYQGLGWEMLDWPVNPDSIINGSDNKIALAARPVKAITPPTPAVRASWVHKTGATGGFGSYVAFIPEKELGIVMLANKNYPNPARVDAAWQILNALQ
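20 mM phosphate pH 7.0 + 0.01% (detergent screen) or 0.0001% Triton X-100; 5.3 nM AmpC reagent; cpd preinc 15 min RT; nitrocefin (800 uM stock) to start; A480 q20 s × 4 min; Activity was normalised to no-enzyme and no-compound control wells.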
AmpC inh no detg: qHTS Inhibitors of AmpC Beta-Lactamase (assay without detergent) | Potency, µM (series often up to 57.1 µM), for inactives: at the highest dose activity change, negative = inhibition, usual class: inhibitors | AID 485341, 2010 | 330,000 compounds, 0.52% hits | AmpC nitrocefin hydrolysis, absorbance 480 nm, 0.0001% Triton | P00811;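 note: plate controls were no compound for no effect and no enzyme for full effect; nearly all actives have a fitted effect of over 20% in size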
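20 mM phosphate pH 7.0 + 0.01% (detergent screen) or 0.0001% Triton X-100; 5.3 nM AmpC reagent; cpd preinc 15 min RT; nitrocefin (800 uM stock) to start; A480 q20 s × 4 min; Activity was normalised to no-enzyme and no-compound control wells.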
* marks the source's active call; other numbers are inactive results; [ ] = remark or other dose. In the library only some 12% were active in any assay of this set; here they are far more common. Unless noted, calls come from the whole dose curve; as a rule, active = well fitted curve in the direction sought with a large enough effect; inconclusive = small, poorly fitted or top-dose-only effect, or another doubt; inactive = no such curve, though single readings can be large; an effect the other way counts as inactive or inconclusive. Potency is the fitted concentration of half-maximal effect.

For Cc1ccc(S(=O)(=O)N2CCc3cc(C(=O)Nc4c(F)cccc4F)ccc32)cc1 the results were Sm TGR inh 5.4% and AmpC detergent 22.2%.
CN(C)S(=O)(=O)c1ccc(NCC2COc3ccccc3O2)c([N+](=O)[O-])c1 (configuration not stated) was read as SARS PLpro yeast 16.6%, Sm TGR inh -7.7%, Pf growth 96h 13.1µM*, Pf growth 48h -8.7%, AmpC detergent inconclusive and AmpC inh no detg -23.0%.
O=C(CCCCCNC(=O)c1ccccc1)N=Nc1c(O)[nH]c2c(Br)cc(Br)cc12 was read as SARS PLpro yeast -0.9%, Sm TGR inh -8.9%, Pf growth 96h 0.0%, Pf growth 48h 11.7µM*, AmpC detergent -6.5% and AmpC inh no detg -26.4%.
For COc1ccc(N2CCN(C(=O)c3cc4c(C)nc5ccccc5c4o3)CC2)cc1 the results were SARS PLpro yeast -29.5%, Sm TGR inh -14.9%, Pf growth 96h 0.828µM*, Pf growth 48h 2.1%, AmpC detergent -15.4% and AmpC inh no detg 135.4%.
For COc1ccccc1CN(Cc1nc2ccccc2c(=O)[nH]1)S(=O)(=O)c1ccc2ccccc2c1 the results were SARS PLpro yeast 8.3%, Sm TGR inh 3.9%, Pf growth 96h -24.3%, Pf growth 48h 5.86µM*, AmpC detergent inconclusive and AmpC inh no detg -6.8%.
For N=C1/C(=C\c2ccc(-c3ccc(C(=O)O)cc3)o2)C(=O)N=C2SC=C(c3ccccc3)N12 the results were SARS PLpro yeast 0.9%, Sm TGR inh -18.6%, Pf growth 96h 5.1%, Pf growth 48h inconclusive, AmpC detergent -0.4% and AmpC inh no detg -27.8%.
`CN(CC(=O)Nc1ccc(N2CCOCC2)cc1)C(=O)CCc1ccccc1Cl` gave SARS PLpro yeast 5.0%, Sm TGR inh 35.5µM*, Pf growth 96h -11.4%, Pf growth 48h inconclusive, AmpC detergent -19.2% and AmpC inh no detg 22.5%.
`O=C(NC1CCCC1)C(c1ccncc1)N(Cc1ccco1)C(=O)c1ccc(-c2ccccc2)[nH]1` (configuration not stated) gave SARS PLpro yeast -7.0%, Sm TGR inh 28.2µM*, Pf growth 96h 67.1%[5.75 µM], Pf growth 48h inconclusive, AmpC detergent 5.9% and AmpC inh no detg 34.1%.
`O=c1oc2ccccc2cc1-c1cn2cc(Cc3ccccc3F)sc2n1` gave Sm TGR inh 3.3% and AmpC detergent 26.7%.
Cc1ccc2c(=O)cc(C(=O)Nc3ccc(S(=O)(=O)N4CCCCCC4)cc3)oc2c1 was read as Sm TGR inh 0.4% and AmpC detergent -1.9%.
`COc1cc(-c2nc(CN3CCN(C(=O)c4ccco4)CC3)c(C)o2)ccc1F` gave SARS PLpro yeast -0.2%, Sm TGR inh -33.8%, Pf growth 96h inconclusive, Pf growth 48h -23.8%, AmpC detergent 7.4% and AmpC inh no detg 160.5%.
Cc1nc(-c2ccc(Cl)cc2)sc1CCNC(=O)c1ccco1 was read as Sm TGR inh -6.4% and AmpC detergent -5.5%.
Screening Cc1ccc(CNC(=O)c2ccc(NC(=O)c3nsc4ccccc34)cc2)cc1 returned Sm TGR inh 4.7% and AmpC detergent 0.6%.
For N#Cc1cccc(NC(=O)CNc2cccc(S(=O)(=O)N3CCCC3)c2)c1 the results were SARS PLpro yeast -1.3%, Sm TGR inh -2.6%, Pf growth 96h inconclusive, Pf growth 48h 10.4µM*, AmpC detergent 2.0% and AmpC inh no detg -32.3%.
`CC(C)(C)NC(=O)c1ccc2c(c1)N(CC(=O)N1CCN(c3ccc(F)cc3)CC1)C(=O)C(C)(C)O2` gave SARS PLpro yeast 2.2%, Sm TGR inh 0.0%, Pf growth 48h 10.4µM*, AmpC detergent inconclusive and AmpC inh no detg 103.0%.
COc1ccc(S(=O)(=O)NC2CC(=O)N(c3cccc(F)c3)C2)cc1OC (configuration not stated) was read as SARS PLpro yeast 0.2%, Sm TGR inh -3.8%, Pf growth 96h -12.9%, Pf growth 48h 23.8%, AmpC detergent -14.7% and AmpC inh no detg -17.0%.
For COc1ccc(-c2ccoc2)cc1[C@H]1[C@H]2C=CC[C@@H](C)[C@@H]2C(=O)N1Cc1ccccc1 the results were SARS PLpro yeast -15.0%, Sm TGR inh inconclusive, Pf growth 96h inconclusive, Pf growth 48h 10.4µM*, AmpC detergent 0.7% and AmpC inh no detg -7.1%.
CCN(C(=O)c1ccc(C(=O)N(CC)c2ccccc2C)cc1)c1ccccc1C was read as Sm TGR inh 5.2% and AmpC detergent 15.0%.
`COc1cccc(CN2CCN(C(=O)c3cc(-c4cccnc4)nc4ccc(C)cc34)CC2)c1` gave SARS PLpro yeast -0.6%, Sm TGR inh -22.8%, Pf growth 96h inconclusive, Pf growth 48h 9.28µM*, AmpC detergent 1.1% and AmpC inh no detg 189.8%.
Screening COc1cc(NC(=O)CSc2nc3ccccc3n2-c2ccccc2)c(C)cc1[N+](=O)[O-] returned SARS PLpro yeast 13.0%, Sm TGR inh 1.9%, Pf growth 96h inconclusive, Pf growth 48h 11.7µM*, AmpC detergent -3.5% and AmpC inh no detg -10.6%.
Screening COC(=O)c1cc(S(=O)(=O)NCC2CCN(Cc3ccccc3F)CC2)c[nH]1 returned SARS PLpro yeast 2.1%, Sm TGR inh 9.6%, Pf growth 96h 27.5%, Pf growth 48h 15.2%, AmpC detergent -5.7% and AmpC inh no detg -11.6%.
Screening CC1Oc2ccccc2N(Cc2ccccc2F)C1=O (configuration not stated) returned SARS PLpro yeast 7.4%, Sm TGR inh -19.1%, Pf growth 96h inconclusive, Pf growth 48h -0.5%, AmpC detergent -11.9% and AmpC inh no detg -3.2%.
`CC(C)CNC(=O)C1CCN(c2ccc(S(=O)(=O)N3CCOCC3)cc2)CC1` gave SARS PLpro yeast -0.7%, Sm TGR inh 0.0%, Pf growth 48h 7.38µM*, AmpC detergent -12.9% and AmpC inh no detg 16.9%.
`COc1cccc(Cn2c(=O)cc(C)c3c(C)nn(-c4ccc(C)cc4)c32)c1` gave Sm TGR inh 4.7% and AmpC detergent 20.0%.
For Cc1cccc(C(=O)NC(=S)Nc2ccc(S(=O)(=O)N3CCN(C)CC3)cc2)c1 the results were SARS PLpro yeast -5.9%, Sm TGR inh inconclusive, Pf growth 48h -27.8%, AmpC detergent -5.2% and AmpC inh no detg 87.8%.
CC(NC(=O)c1cc2c(=O)n3ccccc3nc2n(CC2CCCO2)c1=N)c1ccccc1 (configuration not stated) was read as SARS PLpro yeast 0.8%, Sm TGR inh 5.7%, Pf growth 96h 19.3%, Pf growth 48h 13.1µM*, AmpC detergent -15.5% and AmpC inh no detg -7.3%.
